From PubChem BioAssay
In the library only some 8.5% were active in any assay of this set; here they are far more common.
ALDH1A1 inh: inhibitors of human aldehyde dehydrogenase 1A1; P00352; hit rate 7.3% among 220,000; Purified ALDH1A1, NADH fluorescence, propionaldehyde substrate; AID 1030; Potency, µM (titrated, usually from 75.3 µM), without a hit: at the highest dose activity, negative = inhibition, usual class: inhibitors; active = well fitted inhibition curve with a large enough effect, not every such curve was filed as active; inconclusive = small, poorly fitted or top-dose-only effect, or another doubt; inactive = no such curve, though single readings can be large or run the other way;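 also: potency is read from the fitted curve at half-maximal effect; plate controls were no enzyme wells and a reference inhibitor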
Target sequence (P00352 whole entry, looked up): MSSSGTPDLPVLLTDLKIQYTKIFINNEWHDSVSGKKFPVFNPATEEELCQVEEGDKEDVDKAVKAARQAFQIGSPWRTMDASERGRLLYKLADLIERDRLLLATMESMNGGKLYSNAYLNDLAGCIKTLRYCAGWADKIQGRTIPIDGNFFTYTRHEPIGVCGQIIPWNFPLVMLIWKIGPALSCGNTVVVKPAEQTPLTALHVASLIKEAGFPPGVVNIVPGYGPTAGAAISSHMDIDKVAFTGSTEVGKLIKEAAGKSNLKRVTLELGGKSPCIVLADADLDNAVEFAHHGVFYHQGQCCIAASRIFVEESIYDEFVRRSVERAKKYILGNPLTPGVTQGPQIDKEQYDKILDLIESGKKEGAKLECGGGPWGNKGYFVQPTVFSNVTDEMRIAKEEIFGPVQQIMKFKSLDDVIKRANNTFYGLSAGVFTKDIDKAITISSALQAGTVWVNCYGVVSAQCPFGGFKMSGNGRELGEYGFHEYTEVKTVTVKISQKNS
RGS12 GoLoco inh: blocks human Gai1 binding to RGS12 GoLoco peptide, red readout. Potency, µM (series often up to 61.6 µM), for inactives: top-dose activity, negative = inhibition, usual class: inhibitors. hit rate 0.44% among 230,000. Gai1:RGS12 GoLoco peptide FP, rhodamine, 10 min. AID 880; active = well fitted inhibition curve with a large enough effect, not every such curve was filed as active; inactive = no such curve, though single readings can be large or run the other way; also: potency is read from the fitted curve at half-maximal effect; nearly all actives have a fitted effect of over 30% in size
FBPA coupling cs: coupling enzyme interference in Giardia aldolase counter-screen | coupling enzyme system counterscreen, AmpLite Red fluorescence | activity change, negative = inhibition, % at 58.2 µM, hits read low | hit rate 0.67% among 290,000 | AID 2472; in the data active = activity change below about -30%
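Counterscreen lacking aldolase: glyceraldehyde-3-phosphate coupling-enzyme reagent preincubated 10 min at RT with compound (at 57.5 uM final), then substrate/coupling system with AmpLite Red added; fluorescence read at 525/598 nm after 20 min RT.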
JMJD2E inh: inhibitors of human JMJD2E histone demethylase. B2RXH2. Potency, µM (titrated, usually from 57.1 µM), for the others: top-dose activity change, negative = inhibition, hits mostly inhibitors. hit rate 1.6% among 230,000. JMJD2E catalytic domain, FDH-coupled NADH fluorescence (FDH is formaldehyde dehydrogenase);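 also: potency is read from the fitted curve at half-maximal effect; 0% = wells with enzyme and -100% = buffer wells without enzyme; nearly all actives have a fitted effect of over 50% in size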
Sfp PPTase inh: Sfp phosphopantetheinyl transferase inhibition. Potency, µM, without a hit: largest response in the series, negative = inhibition, usual class: inhibitors. Q9F4F7. AID 1490. hit rate 3.5% among 310,000. Biochemical Sfp PPTase activity, qHTS;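 also: the enzyme is Sfp with the accession as filed and its product quenches rhodamine fluorescence; potency is read from the fitted curve at half-maximal effect; 0% = enzyme reaction without inhibitor and -100% = no enzyme wells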
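Buffer: 50 mM Hepes-Na pH 7.6, 10 mM MgCl2, 0.01% Nonidet P-40, 0.01% BSA. Enzyme 15 nM, pre-exposed to compound 15 min; substrates then added and fluorescence change tracked over 30 min.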
NPSR antag: neuropeptide S receptor (human) antagonism, cAMP; Q6W5P4; CHO-NPSR cells, cAMP TR-FRET, antagonist mode; Potency, µM (series often up to 38.3 µM), without a hit: at the top dose activity change, negative = inhibition, actives largely listed as inhibitors; hit rate 1% among 220,000; AID 1461; also: potency is read from the fitted curve at half-maximal effect; nearly all actives have a fitted effect of over 50% in size
* = called active by the depositor; ? = inconclusive; / = no result shown; [ ] = remark or other dose. Unless noted, calls follow the shape of the dose curve; as a rule, active = well fitted curve in the direction sought with a large enough effect; inconclusive = small, poorly fitted or top-dose-only effect, or another doubt; inactive = no such curve, though single readings can be large; an effect the other way counts as inactive or inconclusive. Unless noted, % is scaled to controls: 0 for no effect and ±100 for the full control effect.

SMILES	ALDH1A1 inh	RGS12 GoLoco inh	FBPA coupling cs	JMJD2E inh	Sfp PPTase inh	NPSR antag
O=C(COC(=O)CSc1ccc2ccccc2c1Br)NC1CC1	-5%	5%	-2	9%	16%	-47%
CCOC(=O)C1CCN(C(c2ccccn2)c2c(C)[nH]c3ccccc23)CC1 (configuration not stated)	?	4%	3	?	?	-23%[46.1 µM]
Cc1ccc(NC(=O)NCc2ccccn2)c(C)c1	/	/	/	/	15%	/
CCOC(=O)Cc1csc(N)n1	6%	-11%	1	4%	2%	-1%[46.1 µM]
CC(=O)Nc1ccc(C(=O)Nc2ccc(S(=O)(=O)N3CCOCC3)cc2)cc1	/	/	-1	/	2%	/
Cc1ccc(C(C)C)cc1S(=O)(=O)NCc1ccccn1	/	/	1	/	1%	/
CCn1c(=O)n(CC)c2cc(N3CCCC3)c(NC(=O)c3ccccc3F)cc21	/	/	-5	/	-16%	/
CCCc1cc(=O)oc2cc(C)cc(OCC(=O)NCc3ccncc3)c12	/	/	3	/	21%	/
CC1=CC(C)C2COC(c3ccc[n+](C)c3)C1C2C (configuration not stated)	1%	28µM*	0	-2%	8%	19%
COc1ccc(Nc2ncnc3c2cnn3Cc2ccccc2)cc1	8.9µM*	-8%	-5	-2%	-3%	?
CC(C)C[C@@H](C(=O)NCc1ccco1)N1C(=O)N2CCc3c([nH]c4ccccc34)[C@@]2(C)C1=O	/	/	-1	/	2%	/
CSCC[C@H](NC(=O)[C@H]1N2C(=O)c3ccccc3C2SC1(C)C)C(=O)NCc1ccncc1 (some centres not stated)	/	/	/	/	-3%	/
COc1ccccc1N/C=C1/Sc2cc(Cl)ccc2NC1=O	?	12%	3	-5%	-4%	?
Cc1ccc(SCCNS(=O)(=O)c2ccc3c(c2)OCCO3)cc1	1.4µM*	0%	-2	-10%	14%	3%[46.1 µM]
CN(C)CCCn1c(=O)n(Cc2ccco2)c(=O)c2c3c(sc21)CCCCC3	-12%	18%	3	-2%	20µM*	17%
CCOC(=O)c1c(-c2ccc(C)o2)csc1NC(=O)CSc1ncn[nH]1	-17%	-19%	1	0%	28µM*	8%[46.1 µM]
Cc1ccc(CN(Cc2cccnc2)C(=O)CN2C(=O)COc3ccccc32)o1	28µM*	-30%	2	1%	28µM*	2%[7.67 µM]
CCOc1ccccc1NC(=S)Nc1ccccc1F	?	4%	-2	-4%	?	-5%[46.1 µM]
Cc1ccc(S(=O)(=O)Oc2ccccc2/C=N/Nc2ccc(C(=O)O)cc2)cc1	/	5%	1	0%	4%	58%
NC(=S)NNC(=S)Nc1ccccc1	22µM*	16%	-1	-13%	10µM*	-1%
O=C1Cc2ccccc2C(=O)N1Cc1ccccc1	?	26%	-43*	9%	17%	3%[46.1 µM]
COc1ccc(CNC(=O)CCSCc2cccc(F)c2)cc1	/	/	1	/	-3%	/
CCOC(=O)c1nc(Nc2cc(Cl)ccc2OC)c2ccccc2n1	/	/	0	/	13%	/
COc1ccc(NC(=O)C(C)N2CCN(C)CC2)cc1 (configuration not stated)	/	/	-2	/	63µM*	/
CCN1/C(=C\c2ccc3cc(C)ccc3[n+]2CC)Sc2cc(C)c(C)cc21	?	204%	2	?	18µM*	-25%
SMILES	ALDH1A1 inh	RGS12 GoLoco inh	FBPA coupling cs	JMJD2E inh	Sfp PPTase inh	NPSR antag
CC(C)NC(=O)Nc1cccs1	-2%	3%	0	0%	79µM*	-4%[46.1 µM]
CN(CC(=O)Nc1cccc(F)c1)C(=O)CC1CC2CCC1C2 (configuration not stated)	/	/	/	/	10%	/
CCOC(=O)N(CC)OC(=O)Nc1ccc(Cl)cc1	4.5µM*	1%	1	6%	16%	-8%[46.1 µM]
CCOC(=O)Nc1sc2nc(C)cc(C)c2c1-n1cccc1	?	18%	-12	-26%	-1%	-1%[46.1 µM]
O=C(NC1CCCCC1)c1cc(S(=O)(=O)N2CCOCC2)ccc1Cl	/	/	-2	/	4%	/
c1ccc(-c2nc3ccccn3c2NC2CCCC2)nc1	?	15%	1	7%	10µM*	?
Cc1[nH]c2c(C)cccc2c1CCNC(=O)c1ccc2c(c1[N+](=O)[O-])C(=O)c1ccccc1C2=O	-11%	-2%	-31*	13%	8%	-20%[46.1 µM]
C(=C\c1ccccc1)/CNCC1CCCO1 (configuration not stated)	25µM*	3%	1	-2%	10%	8%
N#Cc1cccc(NC(=O)CN2C(=O)NC(Cc3ccccc3)C2=O)c1 (configuration not stated)	/	0%	1	7%	14%	-5%
CC(C)N(CC#CCC1(O)c2ccccc2-c2ccccc21)CCO	20µM*	2%	1	?	50µM*	6%[46.1 µM]
Cc1cc(C)c(C)c(OCCOCCN2CCN(C)CC2)c1	1%	3%	2	2%	1%	12%
Cc1ccc(-c2cc(-c3ccc(Cl)cc3)c(C#N)c(N)n2)o1	?	0%	-4	?	8.9µM*	-19%[46.1 µM]
O=Cc1cc([N+](=O)[O-])ccc1N1CCOCC1	?	3%	2	-5%	9%	6%
Cc1cc(C)n2c(SC/C(O)=C(\C#N)c3nc4ccccc4[nH]3)nnc2n1	18µM*	134%	-14	?	?	-16%[46.1 µM]
CC(=O)c1ccc(NC(=S)NC(C)c2ccc(Cl)cc2Cl)cc1 (configuration not stated)	-11%	12%	1	-21%	4%	-47%
COc1ccccc1CCC(=O)Oc1ccc(C#N)cc1OC	/	/	/	/	-9%	/
CCOC(=O)c1c(N2C(=O)CC(Sc3ccccc3C(=O)O)C2=O)sc(C)c1C (configuration not stated)	/	-36%	13	1%	7.9µM*	-2%
CC(C)(C)C1CCc2c(sc3nc(SCC(=O)O)nc(N)c23)C1 (configuration not stated)	/	8%	9	?	-2%	?
CCOc1ccc(N2C(=O)/C(=C/c3ccco3)N(C)C2=S)cc1	?	20%	1	-12%	40µM*	-7%[46.1 µM]
COc1cc(NC(=S)N2CCN(c3ccccn3)CC2)cc(OC)c1OC	?	-4%	-2	-5%	11%	6%
COc1ccc(CNC(=O)c2cc(=O)c3cc(C)ccc3o2)cc1	/	/	2	/	8%	/
CCc1ccc(S(=O)(=O)/N=C2\C=C(Nc3ccc(C(=O)O)cc3)C(=O)c3ccccc32)cc1	/	/	-48*	/	-22%	/
